Experiment [1] has as its system Sodium/Iodide Symporter (NIS), SLC5A5 (gene 6528). Kind of experiment: CPHEA_Stoker_NIS_Inhibition_RAIU: CPHEA's Radioactive Iodide Uptake (RAIU) Assay for Sodium/Iodide Symporter (NIS) Inhibition, Stoker and Laws Labs (AID 2283841). The procedure, abridged:
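hNIS-HEK293T-EPA cells incubated 2 h at room temperature with compound (0.001–100 uM, 0.5% DMSO) and 329 pM final 125I in HBSS/10 mM HEPES, pH 7.4. Intracellular 125I counted; normalised to DMSO maximal uptake, triplicate, three biological replicates.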

A short description of experiment [2]: CPHEA_Stoker_NIS_Cytotoxicity: Cytotoxicity Assessment for CPHEA's Radioactive Iodide Uptake (RAIU) Assay for Sodium/Iodide Symporter (NIS) Inhibition, Stoker and Laws Labs (AID 2283897).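 For AC50: active means loss of ATP signal versus DMSO meaning cytotoxicity.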 An outline of the steps: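 hNIS-HEK293T-EPA cells, human NIS expressed in HEK293T, treated 2 h with chemicals (0.001–100 uM, 0.5% final DMSO). ATP content read by CellTiter-Glo luminescence; loss of signal analysed relative to DMSO.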

Experiment [3] deals with frog Estrogen Receptor (ER2), gene 100174814. Kind of experiment: ATG_frER2_XSP2: Attagene TRANS-FACTORIAL Multi-Species (XSP2) HepG2 Assay for frog Estrogen Receptor (ER2) (AID 2283828). An outline of the steps: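 Human liver HepG2, transient MRTU transfection (TRANS format, exogenous NR–Gal4). 24 h cpd exposure. Total RNA → RT → PCR → FAM label → HpaI cut → CE. Positive direction vs DMSO.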

In experiment [4] the target is Peroxisome proliferator-activated receptor gamma (Homo sapiens) (UniProt P37231). Kind of experiment: ATG_hPPARg_XSP2: Attagene TRANS-FACTORIAL Multi-Species (XSP2) HepG2 Assay for human Peroxisome Proliferator-activated Receptor gamma (PPARg) (AID 2283829).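 Note: actives raise reporter mRNA above DMSO so AC50 reflects PPARg activation.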 The procedure, abridged:
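HepG2 cells transiently transfected with multiplexed GAL4-UAS reporter units for chimeric NR-Gal4 receptors, dosed 24 h. Reporter mRNA quantified by RT-PCR, 6-FAM labeling, HpaI digestion and capillary electrophoresis; gain-of-signal fitted against DMSO baseline.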

Experiment [5] deals with Nuclear receptor subfamily 1 group I member 2 (Mus musculus) (UniProt O54915). Kind of experiment: ATG_mPXR_XSP2: Attagene TRANS-FACTORIAL Multi-Species (XSP1) HepG2 Assay for mouse Pregnane X Receptor (PXR) (AID 2283831). An outline of the steps:
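HepG2 cells transiently transfected with GAL4-UAS reporter units expressing chimeric NR-GAL4 proteins; reporter mRNA measured 24 h after dosing by RT-PCR with 6-FAM labelling and capillary electrophoresis, gain of signal relative to DMSO.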

Experiment [6] addresses zebrafish Thyroid Hormone Receptor alpha (TRa), thraa (gene 30670) (UniProt Q98867). Kind of experiment: ATG_zfTRa_XSP2: Attagene TRANS-FACTORIAL Multi-Species (XSP1) HepG2 Assay for zebrafish Thyroid Hormone Receptor alpha (TRa) (AID 2283832).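 Note: actives raise zebrafish TRa-Gal4 reporter transcript above DMSO baseline.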 The procedure, abridged:
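Chimeric receptor-Gal4 activity was assessed in transfected human liver HepG2 cells 24 h after dosing, using reporter transcript levels detected by RT-PCR and capillary electrophoresis. DMSO served as baseline.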

For experiment [7], the system named is zebrafish Peroxisome Proliferator-activated Receptor gamma (PPARg), gene 557037. The experiment in a line: ATG_zfPPARg_XSP2: Attagene TRANS-FACTORIAL Multi-Species (XSP2) HepG2 Assay for zebrafish Peroxisome Proliferator-activated Receptor gamma (PPARg) (AID 2283833).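 Note: actives increase reporter signal over DMSO so AC50 reflects activation.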 The procedure, abridged: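 HepG2 cells transiently transfected with GAL4-UAS reporter units expressing a zebrafish PPARg–GAL4 chimera; compound exposure 24 h. Reporter mRNA quantified by RT-PCR with fluorescent labelling and capillary electrophoresis; gain of signal fitted relative to DMSO baseline.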

For experiment [8], the system named is turtle Thyroid Hormone Receptor, alpha (TRa), gene 101949057. Kind of experiment: ATG_trTRa_XSP2: Attagene TRANS-FACTORIAL Multi-Species (XSP1) HepG2 Assay for turtle Thyroid Hormone Receptor, alpha (TRa) (AID 2283834).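 Note: hits raise reporter mRNA over the DMSO baseline so AC50 marks activators.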 The procedure, abridged: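 HepG2 cells transiently transfected with multiplexed GAL4-UAS reporter units expressing chimeric NR-Gal4 proteins were dosed for 24 hours. Reporter mRNA was quantified by RT-PCR with 6-FAM labelling and capillary electrophoresis, gain of signal scored against DMSO.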

In experiment [9] the target is zebrafish Thyroid Hormone Receptor beta (TRb), thrb (gene 30607) (UniProt Q9PVE4). The experiment in a line: ATG_zfTRb_XSP2: Attagene TRANS-FACTORIAL Multi-Species (XSP1) HepG2 Assay for zebrafish Thyroid Hormone Receptor beta (TRb) (AID 2283836). An outline of the steps: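 Fluorescence of labelled reporter cDNA fragments, separated by capillary electrophoresis, gives mRNA induction from exogenous NR-Gal4 chimeras in transiently transfected HepG2 cells after 24 h dosing; 3 nM 6-alpha-fluorotestosterone and 1.5 nM norgestrel included in the run.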
Sequence of zebrafish Thyroid Hormone Receptor beta (TRb), thrb (gene 30607) (Q9PVE4 whole entry, looked up, the tested form may be a part): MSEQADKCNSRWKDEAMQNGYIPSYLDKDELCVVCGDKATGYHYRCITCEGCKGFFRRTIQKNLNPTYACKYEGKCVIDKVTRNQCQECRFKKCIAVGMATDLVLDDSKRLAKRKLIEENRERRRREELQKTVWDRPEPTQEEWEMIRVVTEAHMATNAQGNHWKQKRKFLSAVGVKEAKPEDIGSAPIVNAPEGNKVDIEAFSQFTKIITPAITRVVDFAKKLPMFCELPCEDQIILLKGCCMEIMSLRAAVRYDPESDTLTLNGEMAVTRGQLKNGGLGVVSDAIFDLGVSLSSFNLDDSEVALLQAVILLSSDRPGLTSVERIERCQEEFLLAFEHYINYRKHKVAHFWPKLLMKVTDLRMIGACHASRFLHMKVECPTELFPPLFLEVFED

The target of experiment [10] is human Thyroid hormone Receptor alpha (TRa), THRA (gene 7067) (UniProt P10827). The experiment in a line: ATG_hTRa_XSP2: Attagene TRANS-FACTORIAL Multi-Species (XSP2) HepG2 Assay for human Thyroid hormone Receptor alpha (TRa) (AID 2283838). The procedure, abridged:
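HepG2 cells transiently transfected with multiplexed GAL4-UAS reporter units and exogenous NR-GAL4 chimeras; 24 h chemical exposure with 3 nM 6-alpha-fluorotestosterone and 1.5 nM norgestrel present. Reporter mRNA measured by RT-PCR, FAM labelling, HpaI digestion, capillary electrophoresis; gain-of-signal versus DMSO.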

For experiment [11], the target named is frog Thyroid hormone Receptor alpha (TRa), thra-a (gene 397942) (UniProt P15204). Kind of experiment: ATG_frTRa_XSP2: Attagene TRANS-FACTORIAL Multi-Species (XSP2) HepG2 Assay for frog Thyroid hormone Receptor alpha (TRa) (AID 2283839). An outline of the steps:
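HepG2 cells transiently transfected with multiplexed GAL4-UAS reporter units expressing chimeric frog TRα-Gal4; reporter mRNA read 24 h after dosing by RT-PCR, FAM-labelled primer extension, HpaI digest and capillary electrophoresis. Gain of signal fitted versus DMSO.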

Experiment [12] addresses human Thyroid hormone Receptor beta (TRb), THRB (gene 7068) (UniProt P10828). Kind of experiment: ATG_hTRb_XSP2: Attagene TRANS-FACTORIAL Multi-Species (XSP2) HepG2 Assay for human Thyroid hormone Receptor beta (TRb) (AID 2283840).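 Note: actives raise reporter mRNA so potency reflects agonist-like gain of signal.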 The procedure, abridged:
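HepG2 cells were transiently transfected with GAL4-UAS multiplexed reporter units expressing chimeric NR-Gal4 proteins, dosed 24 h; reporter mRNA was quantified by RT-PCR, fluorescent labeling, HpaI digestion and capillary electrophoresis, fitted for gain of signal versus DMSO.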

Experiment [13] has as its target mouse Peroxisome Proliferator-activated Receptor gamma (PPARg), Pparg (gene 19016) (UniProt P37238). Kind of experiment: ATG_mPPARg_XSP2: Attagene TRANS-FACTORIAL Multi-Species (XSP2) HepG2 Assay for mouse Peroxisome Proliferator-activated Receptor gamma (PPARg) (AID 2283830).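 Note: hits are gains in reporter mRNA above DMSO so AC50 marks activation.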 The procedure, abridged:
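HepG2 cells transiently transfected with GAL4-UAS reporter units for chimeric NR-Gal4 proteins including mouse PPARg, exposed 24 h; medium contained 3 nM 6-alpha-fluorotestosterone and 1.5 nM norgestrel. Reporter mRNA quantified by RT-PCR, HpaI digestion and capillary electrophoresis, vs DMSO.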

Experiment [14] in a line: ATG_XTT_Cytotoxicity_XSP2: Cytotoxicity Assessment in the Attagene TRANS-FACTORIAL Multi-Species (XSP2) HepG2 Assay (AID 2283837). An outline of the steps: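 HepG2 cells, transiently transfected with multiple reporter constructs, exposed to chemical for 24 h. Cell number assessed with XTT fluorescence read-out; loss of signal fitted relative to DMSO.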

Structures are written as SMILES. Results filed as inconclusive are left out. The source holds several records for some structures; these can differ, active in one and inactive in another. Activity calls are given as the source filed them. Rule for the calls: active = hit-call score of the fitted dose curve at least 0.9, where 1 is the maximum; inconclusive = response in the unintended direction; inactive = score below 0.9.

Sequence of frog Thyroid hormone Receptor alpha (TRa), thra-a (gene 397942) (P15204 whole entry, looked up, the tested form may be a part): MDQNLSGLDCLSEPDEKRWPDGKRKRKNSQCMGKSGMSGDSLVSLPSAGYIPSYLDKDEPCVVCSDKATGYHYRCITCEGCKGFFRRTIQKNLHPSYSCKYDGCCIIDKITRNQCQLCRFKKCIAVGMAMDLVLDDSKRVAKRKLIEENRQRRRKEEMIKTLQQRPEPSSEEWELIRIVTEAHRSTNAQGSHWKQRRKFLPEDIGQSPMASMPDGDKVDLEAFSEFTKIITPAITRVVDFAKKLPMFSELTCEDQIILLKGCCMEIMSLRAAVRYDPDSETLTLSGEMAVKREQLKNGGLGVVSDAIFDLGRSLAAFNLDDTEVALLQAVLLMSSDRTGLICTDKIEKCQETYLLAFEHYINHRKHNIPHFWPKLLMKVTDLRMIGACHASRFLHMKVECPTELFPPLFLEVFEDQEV
Sequence of human Thyroid hormone Receptor beta (TRb), THRB (gene 7068) (P10828 whole entry, looked up, the tested form may be a part): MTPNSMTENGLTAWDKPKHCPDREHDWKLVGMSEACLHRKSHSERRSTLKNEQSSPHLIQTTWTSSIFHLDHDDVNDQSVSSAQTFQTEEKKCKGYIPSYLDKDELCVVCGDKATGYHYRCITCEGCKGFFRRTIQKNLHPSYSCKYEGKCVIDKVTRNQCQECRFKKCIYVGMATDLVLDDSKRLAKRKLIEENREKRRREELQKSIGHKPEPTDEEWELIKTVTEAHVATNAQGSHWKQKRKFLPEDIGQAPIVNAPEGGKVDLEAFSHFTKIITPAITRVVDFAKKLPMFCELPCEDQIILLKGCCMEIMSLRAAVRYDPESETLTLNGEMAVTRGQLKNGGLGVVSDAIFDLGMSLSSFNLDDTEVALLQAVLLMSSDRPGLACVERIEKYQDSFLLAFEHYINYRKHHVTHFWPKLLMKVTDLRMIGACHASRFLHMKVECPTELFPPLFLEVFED
Sequence of zebrafish Thyroid Hormone Receptor alpha (TRa), thraa (gene 30670) (Q98867 whole entry, looked up, the tested form may be a part): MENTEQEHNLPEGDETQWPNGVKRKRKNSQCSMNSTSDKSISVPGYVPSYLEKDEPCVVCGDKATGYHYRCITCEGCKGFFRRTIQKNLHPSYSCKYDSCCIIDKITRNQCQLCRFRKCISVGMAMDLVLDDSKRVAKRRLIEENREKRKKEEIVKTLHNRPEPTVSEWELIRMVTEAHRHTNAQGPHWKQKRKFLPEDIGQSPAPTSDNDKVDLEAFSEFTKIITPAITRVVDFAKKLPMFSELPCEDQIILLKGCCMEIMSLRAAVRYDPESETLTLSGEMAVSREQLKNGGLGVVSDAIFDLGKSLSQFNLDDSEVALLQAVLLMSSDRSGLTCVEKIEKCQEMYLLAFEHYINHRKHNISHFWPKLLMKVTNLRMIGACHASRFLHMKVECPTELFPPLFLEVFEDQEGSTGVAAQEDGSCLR
Sequence of Nuclear receptor subfamily 1 group I member 2 (Mus musculus) (O54915 whole entry, looked up, the tested form may be a part): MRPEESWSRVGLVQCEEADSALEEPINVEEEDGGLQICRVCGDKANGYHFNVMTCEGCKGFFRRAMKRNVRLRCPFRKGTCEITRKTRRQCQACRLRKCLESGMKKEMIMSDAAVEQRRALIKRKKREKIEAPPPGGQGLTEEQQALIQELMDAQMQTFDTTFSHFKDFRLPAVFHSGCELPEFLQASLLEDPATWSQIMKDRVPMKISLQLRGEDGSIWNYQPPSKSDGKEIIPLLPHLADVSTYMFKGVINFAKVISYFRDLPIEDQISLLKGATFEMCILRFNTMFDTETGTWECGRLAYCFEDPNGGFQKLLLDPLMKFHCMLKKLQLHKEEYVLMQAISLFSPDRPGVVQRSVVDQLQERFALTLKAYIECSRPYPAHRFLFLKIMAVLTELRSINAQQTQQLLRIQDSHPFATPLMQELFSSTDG
Sequence of mouse Peroxisome Proliferator-activated Receptor gamma (PPARg), Pparg (gene 19016) (P37238 whole entry, looked up, the tested form may be a part): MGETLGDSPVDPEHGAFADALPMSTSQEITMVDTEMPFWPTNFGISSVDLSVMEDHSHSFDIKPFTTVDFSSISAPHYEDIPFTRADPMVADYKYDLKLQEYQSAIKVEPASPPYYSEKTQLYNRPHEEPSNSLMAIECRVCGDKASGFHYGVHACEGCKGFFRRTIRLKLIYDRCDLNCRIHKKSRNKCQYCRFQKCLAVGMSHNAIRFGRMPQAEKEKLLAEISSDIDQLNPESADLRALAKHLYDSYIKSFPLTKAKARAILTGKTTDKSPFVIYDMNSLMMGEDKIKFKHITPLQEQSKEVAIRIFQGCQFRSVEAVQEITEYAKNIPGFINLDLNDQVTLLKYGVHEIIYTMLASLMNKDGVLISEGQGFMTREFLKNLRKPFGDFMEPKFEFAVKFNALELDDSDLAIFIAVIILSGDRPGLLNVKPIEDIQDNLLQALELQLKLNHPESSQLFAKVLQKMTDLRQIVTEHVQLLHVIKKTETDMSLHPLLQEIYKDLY
Sequence of Peroxisome proliferator-activated receptor gamma (Homo sapiens) (P37231 whole entry, looked up, the tested form may be a part): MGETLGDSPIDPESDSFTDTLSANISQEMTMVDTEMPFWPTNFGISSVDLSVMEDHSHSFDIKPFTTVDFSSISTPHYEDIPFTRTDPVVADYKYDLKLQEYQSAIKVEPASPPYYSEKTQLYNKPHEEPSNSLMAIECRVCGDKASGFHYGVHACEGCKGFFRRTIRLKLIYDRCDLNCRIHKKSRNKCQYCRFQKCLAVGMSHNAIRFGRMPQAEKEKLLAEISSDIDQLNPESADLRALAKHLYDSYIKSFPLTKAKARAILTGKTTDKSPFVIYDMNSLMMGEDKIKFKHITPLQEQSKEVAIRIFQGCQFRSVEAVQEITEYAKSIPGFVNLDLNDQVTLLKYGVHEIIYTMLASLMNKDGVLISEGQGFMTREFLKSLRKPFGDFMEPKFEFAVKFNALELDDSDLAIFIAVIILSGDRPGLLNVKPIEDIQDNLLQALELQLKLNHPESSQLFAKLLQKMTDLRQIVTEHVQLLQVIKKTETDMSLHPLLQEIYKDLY
Sequence of human Thyroid hormone Receptor alpha (TRa), THRA (gene 7067) (P10827 whole entry, looked up, the tested form may be a part): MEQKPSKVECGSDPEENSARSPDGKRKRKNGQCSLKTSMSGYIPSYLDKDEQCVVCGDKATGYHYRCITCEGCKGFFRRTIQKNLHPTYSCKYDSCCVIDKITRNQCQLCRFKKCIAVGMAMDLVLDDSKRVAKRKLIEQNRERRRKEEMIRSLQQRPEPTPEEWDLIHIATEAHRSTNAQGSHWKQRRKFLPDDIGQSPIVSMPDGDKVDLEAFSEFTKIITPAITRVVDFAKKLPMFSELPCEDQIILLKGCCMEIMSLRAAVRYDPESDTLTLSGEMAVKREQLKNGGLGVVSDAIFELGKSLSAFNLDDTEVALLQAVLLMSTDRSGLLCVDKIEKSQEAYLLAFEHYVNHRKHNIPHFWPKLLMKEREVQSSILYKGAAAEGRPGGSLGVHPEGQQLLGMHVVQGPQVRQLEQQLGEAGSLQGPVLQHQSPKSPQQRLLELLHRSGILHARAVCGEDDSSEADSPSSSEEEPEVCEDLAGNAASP

As to `S=C([S-])NCCNC(=S)[S-].[Mn+2]`, the outcome in experiment [1] and in experiment [2] was inactive.
On to `C#C[C@]1(O)CC[C@H]2[C@@H]3CCC4=CC(=O)CC[C@@H]4[C@H]3CC[C@@]21CC`, for which the outcome in [3], in experiment [4], in experiment [5], in experiment [6], in experiment [7] and in experiment [8] was inactive. Also, the molecule was called inactive in [9], in [10] and in [11]. For the same molecule, in experiment [12], the AC50 was 1.44 µM (active).
`CCCCC(CC)CN1C(=O)C2C3C=CC(C3)C2C1=O` (stereo not given): the AC50 in [3] is 146 µM (active); in [4], 100 µM (active); in [13] it was 177 µM (active); in [5], 1.34 µM (active); in [7] it was 100 µM (active); in [2] it was 50 µM (active). For the same molecule, the molecule was called inactive in experiment [6], in experiment [8], in [11] and in experiment [1].
`CCOC(=O)COc1cc(-n2ncc(C(F)(F)F)c(C)c2=O)c(F)cc1Cl`: the outcome in experiment [1] and in experiment [2] was inactive.
For `CCOC(=O)C(C)Oc1ccc(Oc2nc3ccc(Cl)cc3o2)cc1` (stereo not given), the outcome in experiment [1] and in [2] was inactive.
Consider `C=CCOC(Cn1ccnc1)c1ccc(Cl)cc1Cl` (stereo not given), for which the molecule was classed as inactive in experiment [3], in experiment [7], in experiment [9], in [10], in experiment [1] and in [2]. Further, the AC50 is 82.2 µM (active) in [4], 100 µM (active) in experiment [13] and 1.34 µM (active) in [5].
Regarding `CN(C)C(=O)Nc1ccc(Cl)c(Cl)c1`, the AC50 was 33.8 µM (active) in experiment [3], 100 µM (active) in [13] and 6.9 µM (active) in experiment [5]. Besides, the molecule was classed as inactive in experiment [3], in [4], in [13], in experiment [5], in experiment [6] and in experiment [7]. Also, the call in [8], in experiment [9], in experiment [14], in [10], in experiment [11] and in [12] was inactive.

In general, AC50 refers to the concentration giving half of the maximal activity seen.

The record behind these values is PubChem BioAssay (EPA / NIEHS).
